Source: PubChem
Compounds with a hit are over-represented: about 9.4% of the library has one in this group of screens.
ELG1 genotoxic: induces genotoxicity in HEK293T cells with luciferase-tagged ELG1. Potency, µM (top dose mostly 46 µM), without a hit: at the top dose activity change, positive = activation, usual class: activators. HEK293T ELG1-luciferase reporter, luminescence, 16 h. 1.3% of 330,000 active; further: % of control where 0% means no effect; nearly all actives have a fitted effect of over 60% in size
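DMSO vehicle served as control against compound-treated ELG1-luciferase HEK293T cells; exposure lasted 16 hr at 37 °C and 5% CO2, followed by ONE-Glo luminescence detection after 30 min.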
FLuc counter: counter-screen for miR-21 project: firefly luciferase inhibitors or activators; Potency, µM (series often up to 57.5 µM), for the others: top-dose activity change, negative = inhibition, actives largely listed as inhibitors; P08659; purified FLuc, Km substrates, luminescence inhibition; AID 588342; 6.9% of 360,000 active;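 further: plate controls were vehicle for no effect and reference inhibitor for full effect; nearly all actives have a fitted effect of over 55% in size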
Target sequence (P08659 whole entry, looked up): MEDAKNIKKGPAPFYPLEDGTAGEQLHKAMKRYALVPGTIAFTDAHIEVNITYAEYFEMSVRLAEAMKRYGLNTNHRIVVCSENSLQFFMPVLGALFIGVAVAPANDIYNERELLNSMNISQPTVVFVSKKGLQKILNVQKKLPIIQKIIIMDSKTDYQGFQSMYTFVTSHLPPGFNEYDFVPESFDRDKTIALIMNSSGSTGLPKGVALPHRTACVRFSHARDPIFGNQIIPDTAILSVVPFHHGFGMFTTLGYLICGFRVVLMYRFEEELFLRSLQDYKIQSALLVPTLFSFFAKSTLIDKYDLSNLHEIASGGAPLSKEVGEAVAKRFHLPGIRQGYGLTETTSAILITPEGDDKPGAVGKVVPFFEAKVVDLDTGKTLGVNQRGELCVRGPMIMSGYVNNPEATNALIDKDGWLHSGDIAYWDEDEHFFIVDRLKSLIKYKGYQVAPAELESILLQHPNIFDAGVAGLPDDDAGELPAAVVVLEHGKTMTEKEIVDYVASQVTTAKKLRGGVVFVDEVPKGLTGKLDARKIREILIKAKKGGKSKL
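Purified P. pyralis luciferase (10nM final) with 10uM D-luciferin and 10uM ATP (Km levels) in 50mM Tris acetate pH 7.5, 10mM Mg acetate, 0.01% Tween-20, 0.05% BSA; qHTS 6-point titration, ~60 µM downward; luminescence read.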
Rab9 promoter act: activates the Rab9 promoter; Huh7 Rab9 promoter-luciferase reporter, luminescence, 24 h; Potency, µM (top dose mostly 9.22 µM), without a hit: top-dose activation, negative = inhibition, most hits filed as activators; 2.8% of 320,000 active; further: % of control where 0% means no effect; nearly all actives have a fitted effect of over 60% in size
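Measured in stably transfected Huh7 cells bearing a Rab9 promoter–luciferase construct: 24 h compound treatment at 37 °C, followed by luminescence detection.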
NPC1 promoter act: activators of NPC1 promoter | Potency, µM (series often up to 9.22 µM), for inactives: at the highest dose activation, usual class: activators | Huh7 NPC1 promoter luciferase reporter, 24 h | 2.4% of 320,000 active | AID 485313; further: % of control where 0% means no effect; nearly all actives have a fitted effect of over 60% in size
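Stably transfected Huh7 (NPC1 promoter→luciferase), 1500 cells/well in Opti-MEM + 10% FBS, 2 h settle, then compound 24 h at 37 °C. Luminescence after 10 min with Amplite reagent.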
SMN2 splice up: increases expression of the SMN2 splice variant | Potency, µM (series often up to 46.1 µM), for inactives: at the highest dose activity change, positive = activation, usual class: activators | AID 1458 | 2.8% of 210,000 active | HEK293 SMN2-luciferase splicing reporter, luminescence, 30-36 h; further: % of control where 0% means no effect; nearly all actives have a fitted effect of over 55% in size
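HEK293 cells carry an SMN2 minigene-luciferase reporter in which exon 7 inclusion puts luciferase in frame. Cells were seeded at 2000 cells/well, attached for 10-12 hours, then exposed to compounds for 30-36 hours at 37C before ONE-Glo luminescence.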
ELG1 DNA repair: ELG1-dependent DNA repair inhibition | Potency, µM (doses to about 46.1 µM), inactives show at the highest dose activity change, negative = inhibition, most hits filed as inhibitors | HEK293T ELG1-luciferase reporter, luminescence, 16 h; DNA damage induced by 5-fluorouridine | AID 504467 | 2.3% of 330,000 active; further: on the % scale 0 is the no-effect control and ±100 the full control effect; nearly all actives have a fitted effect of over 55% in size
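In this reporter screen, reduction of luminescence relative to DMSO vehicle indicated activity. Compounds and 5-fluorouridine were added together to 2,000 cells per well, incubated for 16 hr at 37 °C, then developed with ONE-Glo.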
* marks the source's active call; other numbers are inactive results; ? = inconclusive; . = no result shown; [ ] = remark or other dose. The call rests on the fitted dose curve; in most records, active means well fitted curve in the direction sought with a large enough effect; inconclusive means small, poorly fitted or top-dose-only effect, or another doubt; inactive means no such curve, though single readings can be large; an effect the other way counts as inactive or inconclusive. Potency means the concentration at half of the fitted maximal effect.

SMILES	ELG1 genotoxic	FLuc counter	Rab9 promoter act	NPC1 promoter act	SMN2 splice up	ELG1 DNA repair
CN(C)c1ccc(/C=N/NC(=O)c2ccc3c(c2)OCO3)cc1	?	8.5µM*	?	?	.	?
COc1cccc(OC)c1C1=CC(=O)C[C@H](c2ccc3c(c2)OCO3)C1	-1%	0%	-3%	-1%	.	9.2µM*
CCOc1cc(C(=O)Nc2cc(C)on2)cc(OCC)c1OCC	-10%	6%	1%	2%	?	21µM*
O=C(NC1CC1)c1sc2cc(F)ccc2c1Cl	?	9.5µM*	?	23%	.	?
COc1ccc(OC)c(/C=N/c2c(-c3ccc(O)c(OC)c3)nc3ccccn23)c1	1%	?	-1%	-1%	-12%	26%
Fc1cc2nccnc2cc1N1CCSCC1	-1%	-2%	-3%	-8%	7%	4%
Cc1c(C(=O)Nc2ccc(F)c(Cl)c2)sc2nc3n(c(=O)c12)CCC3	.	4%	.	.	.	.
O=C(c1cc(C(F)(F)F)cc(C(F)(F)F)c1)N1CCC2(CC1)CCN(c1ccccn1)CC2	.	.	.	.	-45%	.
CS(=O)(=O)c1ccc(C(=O)Nc2cc(-c3ccccc3)nn2-c2ccccc2)cc1	-4%	-19%	2%	7%	.	-19%
CC(C)OCCCNC(=O)C(=O)Nc1c2c(nn1-c1ccccc1)CS(=O)(=O)C2	.	5%	.	.	.	.
COc1ccc(/C(N)=N/OC(=O)C2CCCCC2)cc1	8.2µM*	8.5µM*	?	2.8µM*	.	?
C/C(=N/OC(=O)c1ccccc1Br)c1ccc(C)cc1	?	2.7µM*	17%	18%	.	?
O=C(NCc1ccco1)c1ccc(Oc2ccccc2)cc1	?	24µM*	16%	14%	0%	?
Cc1ccc(NC2=CC(=O)C(=O)c3ccccc32)c(C)c1	-10%	.	-35%	-14%	.	21µM*
Cc1cccc(C(=O)n2nc(-c3ccco3)nc2NCc2ccccc2)c1	.	-6%	.	.	8%	.
N#Cc1c2ccc(O)cc2n2ccccc12	-14%	?	20%	7%	13%	4.1µM*
O=C1N=C(N2CCCC2)S/C1=C\C=C\c1ccccc1	1.6µM*	0.85µM*	0.56µM*	1.6µM*	.	?
COc1cc(S(=O)(=O)NCCOC23CC4CC(CC(C4)C2)C3)c(OC)cc1Cl	-6%	-8%	-4%	-2%	-58%	16µM*
COc1cc(-c2noc(-c3ccc(NCC4CCCO4)c([N+](=O)[O-])c3)n2)cc(OC)c1OC (stereo unspecified)	.	21µM*	.	.	.	.
COc1ccc(C(=O)NNC2=NS(=O)(=O)c3ccccc32)cc1OC	-5%	15µM*	-2%	1%	.	2%
COc1ccc(-c2c(=O)n(OCc3nc4ccccc4[nH]3)c3ccccc3[n+]2[O-])cc1	0%	?	0%	3%	.	?
O=c1oc2ccccc2cc1-c1cn2cc(Cc3cc(Cl)ccc3Cl)sc2n1	.	0%	.	.	-2%	.
CC(=O)N1c2c(cc(Br)cc2S(=O)(=O)N2CCN(c3cccc(Cl)c3)CC2)CC1C (stereo unspecified)	.	-10%	.	.	5%	.
CCSc1nnc(NC(=O)c2ccc(Br)s2)s1	?	15µM*	?	?	?	?
CS(=O)(=O)c1cccc(C(=O)OCC(=O)Nc2ccc3c(c2)OCO3)c1	1%	-4%	3%	-3%	.	7%
SMILES	ELG1 genotoxic	FLuc counter	Rab9 promoter act	NPC1 promoter act	SMN2 splice up	ELG1 DNA repair
CC1CCN(CCCNC(=O)c2cc(Sc3ccc(F)cc3)nc3ccccc23)CC1	.	-1%	.	.	.	.
COc1ccc(/C=C2\SC(N3CCCCC3)=NC2=O)cc1	10%	11µM*	?	?	.	?
Clc1ccc(CSc2ccc(-c3ccco3)nn2)cc1	15%	?	?	?	?	?
C=C(C)COc1ccc(-c2n[nH]c(C)c2-c2ccc(OC)c(OC)c2)c(O)c1	5%	-4%	-24%	-20%	.	21µM*
O=S(=O)(CCc1ccccc1)c1nnnn1-c1ccccc1	.	.	.	.	2%	.
Cc1csc(SCc2nnc(-c3ccccc3Br)o2)n1	?	1.7µM*	1.8µM*	1.4µM*	.	?
Cc1ccc(/C=C/C(=O)Nc2cc(S(N)(=O)=O)ccc2O)cc1	1%	15µM*	17%	4%	2%	-1%
COc1ccc2nc3cccc(OC)c3nc2c1	4%	?	?	26%	?	?
COC(=O)c1ccc2nc(-c3ccc(S(C)(=O)=O)cc3)cn2c1	9%	24µM*	?	?	4%	?
Cc1[nH]c2ccccc2c1C(=O)CSc1ccc(Cl)cc1	?	?	26%	23%	9%	11%
CC1CCN(C(=O)c2cc(-c3ccc(Cl)cc3)on2)CC1	.	6µM*	.	.	15%	.
COc1ccc(-c2nnn(CC(=O)N3CCN(c4ccc(F)cc4)CC3)n2)cc1	1%	-1%	0%	-5%	.	10%
COc1cc(-c2nnc(-c3ccco3)o2)ccc1OCc1ccccc1	11%	15µM*	17%	17%	?	-16%
COc1cc(NC(=O)c2c(C)oc3ncnc(N4CCCCC4)c23)cc(OC)c1	.	0%	.	.	.	.
Nc1cccc(B(O)O)c1	.	.	.	.	-11%	.
Cc1ccc(N(C)C(CNS(=O)(=O)c2ccccc2)c2ccccc2)cc1 (stereo unspecified)	.	2%	.	.	-8%	.
C=CCn1c(N)c(C(=O)OC(C)CC)c2nc3ccccc3nc21 (stereo unspecified)	-2%	-14%	0%	2%	-14%	-26%
COc1ccc(CN2CCN(C(=O)c3ccc4nc(N5CCOCC5)sc4c3)CC2)c(OC)c1OC	-8%	1%	-1%	-4%	-21%	21µM*
N=c1oc2cc(O)ccc2cc1C(=O)Nc1nc2ccccc2s1	6.5µM*	0.19µM*	3.2µM*	4µM*	0%	?
COc1ccc(S(=O)(=O)NCCS(=O)(=O)N2CCN(c3ccccc3)CC2)cc1C	.	-10%	.	.	.	.
COc1ccccc1/C=C1\SC(=S)N(CC(=O)NC2CCS(=O)(=O)C2)C1=O (stereo unspecified)	0%	13µM*	3%	-3%	.	4%
